# From PubChem BioAssay (NCATS)
# Results filed as inconclusive are left out. A call without a number means that no potency is given here. Calls of active or inactive are those of the source. The call rests on the fitted dose curve; in most records, active means well fitted curve in the direction sought with a large enough effect; inconclusive means small, poorly fitted or top-dose-only effect, or another doubt; inactive means no such curve, though single readings can be large; an effect the other way counts as inactive or inconclusive.
# Legend:
# [1] = biological target: Lysine-specific demethylase 5B (Homo sapiens) (UniProt Q9UGL1); assay: Optimization screen for KDM5B Histone Demethylases FDH coupled qHTS against the LOPAC library (AID 1347166)
# Procedure, shortened: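 KDM5BDeltaAP (200nM final) preincubated 10 min with compound, then 12.5uM H3K4Me3, 25uM a-ketoglutarate, ascorbate, Fe(II), NAD+ and FDH added; 50mM HEPES pH 7.5, 0.01% Tween-20. NADH fluorescence (340/450 nm) change over 30 min, room temperature.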
# [2] = system: Zika virus NS2B-NS3 protease (unlinked complex); assay: Primary screen GU Rhodamine qHTS for Zika virus inhibitors: Unlinked NS2B-NS3 protease assay (AID 1347159); further: nearly all actives have a fitted effect of over 60% in size
# Procedure, shortened: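 Percent inhibition derives from the 15-min fluorescence change (ex 480, em 540 nm), normalized to no-enzyme and no-inhibitor wells. Reactions contained 25 nM NS2B-NS3 complex and 1.5 microM substrate in 10 mM Tris-HCl pH 8.0.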
# [3] = system: Zika virus NS2B-NS3 protease (linked construct); assay: Primary screen NINDS Rhodamine qHTS for Zika virus inhibitors (AID 1347160); further: nearly all actives have a fitted effect of over 55% in size
# Procedure, shortened: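 In 10 mM Tris-HCl pH 8.0 containing 0.01% Tween 20, linked NS2B-NS3 protease (25 nM final) is exposed to test compounds for 15 min. Cleavage of 1.5 microM Rhodamine110 substrate is tracked by fluorescence over 15 min.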
# Sequence of Lysine-specific demethylase 5B (Homo sapiens) (Q9UGL1 whole entry, looked up): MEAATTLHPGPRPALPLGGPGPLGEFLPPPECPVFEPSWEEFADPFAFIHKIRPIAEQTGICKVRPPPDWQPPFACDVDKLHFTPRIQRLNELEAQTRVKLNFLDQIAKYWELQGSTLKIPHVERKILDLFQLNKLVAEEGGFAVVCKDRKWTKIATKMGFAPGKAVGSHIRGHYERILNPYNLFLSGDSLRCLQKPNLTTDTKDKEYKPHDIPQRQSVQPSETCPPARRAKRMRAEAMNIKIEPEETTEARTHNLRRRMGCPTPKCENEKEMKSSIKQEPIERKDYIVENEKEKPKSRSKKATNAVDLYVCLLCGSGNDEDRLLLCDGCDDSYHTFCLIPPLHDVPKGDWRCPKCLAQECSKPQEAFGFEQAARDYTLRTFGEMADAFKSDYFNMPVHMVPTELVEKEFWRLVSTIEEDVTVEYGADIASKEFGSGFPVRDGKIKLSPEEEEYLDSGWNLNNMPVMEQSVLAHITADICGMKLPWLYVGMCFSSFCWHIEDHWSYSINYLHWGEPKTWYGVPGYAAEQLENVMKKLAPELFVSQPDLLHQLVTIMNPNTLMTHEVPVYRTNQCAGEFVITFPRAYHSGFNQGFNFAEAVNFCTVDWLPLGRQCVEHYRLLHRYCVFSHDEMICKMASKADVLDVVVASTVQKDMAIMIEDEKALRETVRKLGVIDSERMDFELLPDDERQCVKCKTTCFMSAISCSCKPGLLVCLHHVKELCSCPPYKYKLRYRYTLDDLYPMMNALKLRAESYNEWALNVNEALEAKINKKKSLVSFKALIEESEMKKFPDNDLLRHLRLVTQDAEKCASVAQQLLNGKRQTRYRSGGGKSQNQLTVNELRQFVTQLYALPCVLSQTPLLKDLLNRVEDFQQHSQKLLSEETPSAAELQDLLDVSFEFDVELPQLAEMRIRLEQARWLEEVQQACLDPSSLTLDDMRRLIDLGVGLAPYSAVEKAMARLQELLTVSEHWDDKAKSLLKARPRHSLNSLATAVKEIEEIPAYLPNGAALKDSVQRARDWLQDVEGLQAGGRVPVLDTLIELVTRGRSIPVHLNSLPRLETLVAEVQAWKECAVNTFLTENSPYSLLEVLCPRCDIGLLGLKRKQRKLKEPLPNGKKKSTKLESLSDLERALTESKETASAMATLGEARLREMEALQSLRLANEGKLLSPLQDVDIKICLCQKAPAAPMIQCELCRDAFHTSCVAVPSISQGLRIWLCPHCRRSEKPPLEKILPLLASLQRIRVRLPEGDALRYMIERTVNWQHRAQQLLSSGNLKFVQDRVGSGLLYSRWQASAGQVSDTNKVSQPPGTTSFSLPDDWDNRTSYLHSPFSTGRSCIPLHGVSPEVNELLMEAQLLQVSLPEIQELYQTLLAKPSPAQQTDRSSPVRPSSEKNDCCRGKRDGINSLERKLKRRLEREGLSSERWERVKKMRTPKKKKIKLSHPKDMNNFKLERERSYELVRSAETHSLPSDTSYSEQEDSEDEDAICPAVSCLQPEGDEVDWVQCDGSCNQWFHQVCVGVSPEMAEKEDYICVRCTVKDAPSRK
Structure (SMILES),outcome [1],Potency [2],Potency [3]
CN[C@H](CC(C)C)C(=O)N[C@H]1C(=O)N[C@@H](CC(N)=O)C(=O)N[C@@H]2C(=O)N[C@H]3C(=O)N[C@H](C(=O)N[C@H](C(=O)O)c4cc(O)cc(O)c4-c4cc3ccc4O)[C@H](O)c3ccc(c(Cl)c3)Oc3cc2cc(c3O[C@@H]2O[C@H](CO)[C@@H](O)[C@H](O)[C@@H]2O[C@H]2C[C@](C)(N)[C@H](O)[C@H](C)O2)Oc2ccc(cc2Cl)[C@H]1O,inactive,,
C[C@H](O)[C@@H]1C(=O)N2C(C(=O)O)=C(S[C@@H]3CN[C@H](CNS(N)(=O)=O)C3)[C@@H](C)[C@@H]12,,inactive,inactive
CC(O)(C#Cc1ccc2c(c1)N(c1nc(N)ncc1Cl)CC2)c1nccs1 (stereo unspecified),,,inactive
CCC[C@H]1C[C@H](C(=O)N[C@@H]([C@@H]2O[C@@H](SC)[C@@H](O)[C@@H](O)[C@@H]2O)[C@H](C)Cl)N(C)C1,,inactive,inactive
